From ChEMBL document CHEMBL1961873, “Compounds: GSK PKIS; Assays: Nanosyn kinase panel” (2012)

Legend:
[1] = target: Protein kinase C gamma type (Homo sapiens) (UniProt P05129); details: at 1 µM;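 note: each value is an averaged percent inhibition of the enzyme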
[2] = target: T1, Protein kinase C iota type (Homo sapiens) (UniProt P41743); details: at 0.1 µM
T1 sequence (whole entry): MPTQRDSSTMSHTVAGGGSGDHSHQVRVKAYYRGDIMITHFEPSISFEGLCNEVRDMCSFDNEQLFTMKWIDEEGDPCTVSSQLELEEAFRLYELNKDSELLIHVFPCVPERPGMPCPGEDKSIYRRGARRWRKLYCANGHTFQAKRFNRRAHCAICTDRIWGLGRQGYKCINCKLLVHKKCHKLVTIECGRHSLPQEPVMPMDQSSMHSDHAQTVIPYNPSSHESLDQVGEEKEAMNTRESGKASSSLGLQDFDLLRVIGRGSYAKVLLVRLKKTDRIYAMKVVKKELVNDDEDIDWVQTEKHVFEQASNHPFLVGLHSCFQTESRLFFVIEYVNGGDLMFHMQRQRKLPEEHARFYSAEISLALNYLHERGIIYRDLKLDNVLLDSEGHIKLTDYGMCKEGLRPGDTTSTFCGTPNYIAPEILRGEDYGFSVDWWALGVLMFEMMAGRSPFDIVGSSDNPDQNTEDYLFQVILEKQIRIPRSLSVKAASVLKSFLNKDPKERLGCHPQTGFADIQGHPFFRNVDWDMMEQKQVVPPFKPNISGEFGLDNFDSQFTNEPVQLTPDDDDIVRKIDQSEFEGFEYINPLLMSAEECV

[3] = target: T1, Protein kinase C iota type (Homo sapiens); details: at 1 µM
[4] = target: Protein kinase C theta type (Homo sapiens) (UniProt Q04759); details: at 0.1 µM
Chain of Protein kinase C theta type (Homo sapiens) (Q04759 whole entry, looked up): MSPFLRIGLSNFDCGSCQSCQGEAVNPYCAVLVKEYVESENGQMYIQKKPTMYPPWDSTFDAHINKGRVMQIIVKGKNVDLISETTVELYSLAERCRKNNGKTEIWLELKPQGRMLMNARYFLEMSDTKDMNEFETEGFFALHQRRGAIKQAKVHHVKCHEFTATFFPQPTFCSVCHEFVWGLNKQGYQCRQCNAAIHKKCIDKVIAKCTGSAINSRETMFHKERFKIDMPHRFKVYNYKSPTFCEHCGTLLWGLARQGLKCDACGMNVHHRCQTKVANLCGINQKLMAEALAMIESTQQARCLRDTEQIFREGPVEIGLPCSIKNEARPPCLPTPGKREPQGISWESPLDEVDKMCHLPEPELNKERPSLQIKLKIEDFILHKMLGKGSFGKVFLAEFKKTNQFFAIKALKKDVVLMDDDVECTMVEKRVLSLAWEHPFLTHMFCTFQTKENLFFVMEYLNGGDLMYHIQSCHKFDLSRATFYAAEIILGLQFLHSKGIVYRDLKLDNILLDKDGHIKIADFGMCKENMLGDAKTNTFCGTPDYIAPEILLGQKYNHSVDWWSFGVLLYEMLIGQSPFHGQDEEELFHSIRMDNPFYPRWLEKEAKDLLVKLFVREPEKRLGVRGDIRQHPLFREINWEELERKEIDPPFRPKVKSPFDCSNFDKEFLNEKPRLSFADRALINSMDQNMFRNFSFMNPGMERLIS

[5] = target: Protein kinase C theta type (Homo sapiens) (UniProt Q04759); details: at 1 µM
[6] = target: Protein kinase C beta type (Homo sapiens) (UniProt P05771); details: at 0.1 µM
Chain of Protein kinase C beta type (Homo sapiens) (P05771 2-671 limits assumed): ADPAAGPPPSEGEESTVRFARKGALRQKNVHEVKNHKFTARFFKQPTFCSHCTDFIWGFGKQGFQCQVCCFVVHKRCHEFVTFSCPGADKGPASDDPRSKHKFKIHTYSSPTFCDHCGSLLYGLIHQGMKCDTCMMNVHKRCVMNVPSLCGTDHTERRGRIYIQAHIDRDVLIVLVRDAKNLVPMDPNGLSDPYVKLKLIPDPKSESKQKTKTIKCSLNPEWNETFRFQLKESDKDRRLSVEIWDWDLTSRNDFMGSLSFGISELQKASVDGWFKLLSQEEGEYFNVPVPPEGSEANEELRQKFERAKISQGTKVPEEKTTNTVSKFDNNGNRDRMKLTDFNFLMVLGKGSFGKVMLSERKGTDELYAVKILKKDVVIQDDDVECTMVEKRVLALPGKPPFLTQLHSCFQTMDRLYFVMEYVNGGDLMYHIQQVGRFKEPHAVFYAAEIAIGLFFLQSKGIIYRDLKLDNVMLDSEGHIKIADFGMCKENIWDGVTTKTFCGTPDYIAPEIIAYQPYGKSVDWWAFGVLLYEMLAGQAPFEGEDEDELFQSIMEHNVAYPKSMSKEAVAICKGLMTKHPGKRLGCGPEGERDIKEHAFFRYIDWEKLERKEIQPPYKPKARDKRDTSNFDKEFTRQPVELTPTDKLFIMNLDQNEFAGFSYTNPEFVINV

[7] = target: Protein kinase C beta type (Homo sapiens) (UniProt P05771); details: at 1 µM
[8] = target: T2, Serine/threonine-protein kinase D1 (Homo sapiens) (UniProt Q15139); details: at 0.1 µM
T2 sequence (whole entry): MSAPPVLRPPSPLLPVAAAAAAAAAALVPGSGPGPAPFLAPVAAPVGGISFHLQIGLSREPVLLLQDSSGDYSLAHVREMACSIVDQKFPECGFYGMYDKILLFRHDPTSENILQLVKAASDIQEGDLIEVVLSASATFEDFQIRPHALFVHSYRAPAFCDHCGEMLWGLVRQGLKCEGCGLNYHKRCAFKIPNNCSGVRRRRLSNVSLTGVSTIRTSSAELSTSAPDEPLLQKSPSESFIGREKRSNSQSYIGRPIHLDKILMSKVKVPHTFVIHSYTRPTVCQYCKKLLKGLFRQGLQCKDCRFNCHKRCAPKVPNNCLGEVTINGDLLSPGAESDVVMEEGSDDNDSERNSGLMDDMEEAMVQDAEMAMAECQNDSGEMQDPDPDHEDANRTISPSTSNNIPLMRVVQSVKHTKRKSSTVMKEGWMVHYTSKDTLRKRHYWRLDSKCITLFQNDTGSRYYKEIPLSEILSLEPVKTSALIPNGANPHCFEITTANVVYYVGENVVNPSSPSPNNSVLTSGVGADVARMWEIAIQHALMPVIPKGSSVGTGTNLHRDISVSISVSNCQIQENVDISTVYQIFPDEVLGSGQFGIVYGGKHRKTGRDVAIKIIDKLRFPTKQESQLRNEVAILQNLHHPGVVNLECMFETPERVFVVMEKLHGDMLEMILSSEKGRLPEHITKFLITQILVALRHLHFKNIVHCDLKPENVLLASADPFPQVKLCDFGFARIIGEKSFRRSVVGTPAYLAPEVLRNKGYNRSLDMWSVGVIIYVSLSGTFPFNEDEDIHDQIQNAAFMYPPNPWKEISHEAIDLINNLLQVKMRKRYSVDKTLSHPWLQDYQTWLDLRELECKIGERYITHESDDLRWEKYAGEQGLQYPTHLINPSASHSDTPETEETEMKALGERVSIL

[9] = target: T2, Serine/threonine-protein kinase D1 (Homo sapiens); details: at 1 µM
[10] = target: T3, Serine/threonine-protein kinase D2 (Homo sapiens) (UniProt Q9BZL6); details: at 0.1 µM
T3 sequence (whole entry): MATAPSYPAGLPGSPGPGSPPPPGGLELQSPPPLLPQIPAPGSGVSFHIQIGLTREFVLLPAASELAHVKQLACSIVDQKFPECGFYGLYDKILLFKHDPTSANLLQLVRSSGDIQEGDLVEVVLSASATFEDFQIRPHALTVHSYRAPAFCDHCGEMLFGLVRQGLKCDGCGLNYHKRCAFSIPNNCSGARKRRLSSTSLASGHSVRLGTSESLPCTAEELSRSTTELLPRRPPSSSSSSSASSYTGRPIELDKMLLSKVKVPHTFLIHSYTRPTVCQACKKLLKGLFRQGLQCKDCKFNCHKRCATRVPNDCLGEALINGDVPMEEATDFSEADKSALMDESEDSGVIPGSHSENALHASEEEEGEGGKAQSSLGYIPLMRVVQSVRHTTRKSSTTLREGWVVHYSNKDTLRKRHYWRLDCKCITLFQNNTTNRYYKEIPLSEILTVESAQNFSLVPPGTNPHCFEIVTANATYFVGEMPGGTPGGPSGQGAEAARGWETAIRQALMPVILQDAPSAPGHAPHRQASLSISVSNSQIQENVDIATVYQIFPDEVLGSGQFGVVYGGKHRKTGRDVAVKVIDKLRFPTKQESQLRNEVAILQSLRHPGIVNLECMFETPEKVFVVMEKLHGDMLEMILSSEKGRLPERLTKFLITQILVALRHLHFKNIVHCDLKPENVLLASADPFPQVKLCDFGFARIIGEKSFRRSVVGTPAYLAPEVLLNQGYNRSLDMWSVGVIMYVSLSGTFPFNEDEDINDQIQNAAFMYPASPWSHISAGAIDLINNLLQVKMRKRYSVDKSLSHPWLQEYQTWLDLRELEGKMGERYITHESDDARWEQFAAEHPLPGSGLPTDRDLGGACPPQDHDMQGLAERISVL

[11] = target: T3, Serine/threonine-protein kinase D2 (Homo sapiens); details: at 1 µM
[12] = target: T4, Serine/threonine-protein kinase D3 (Homo sapiens) (UniProt O94806); details: at 0.1 µM
T4 sequence (whole entry): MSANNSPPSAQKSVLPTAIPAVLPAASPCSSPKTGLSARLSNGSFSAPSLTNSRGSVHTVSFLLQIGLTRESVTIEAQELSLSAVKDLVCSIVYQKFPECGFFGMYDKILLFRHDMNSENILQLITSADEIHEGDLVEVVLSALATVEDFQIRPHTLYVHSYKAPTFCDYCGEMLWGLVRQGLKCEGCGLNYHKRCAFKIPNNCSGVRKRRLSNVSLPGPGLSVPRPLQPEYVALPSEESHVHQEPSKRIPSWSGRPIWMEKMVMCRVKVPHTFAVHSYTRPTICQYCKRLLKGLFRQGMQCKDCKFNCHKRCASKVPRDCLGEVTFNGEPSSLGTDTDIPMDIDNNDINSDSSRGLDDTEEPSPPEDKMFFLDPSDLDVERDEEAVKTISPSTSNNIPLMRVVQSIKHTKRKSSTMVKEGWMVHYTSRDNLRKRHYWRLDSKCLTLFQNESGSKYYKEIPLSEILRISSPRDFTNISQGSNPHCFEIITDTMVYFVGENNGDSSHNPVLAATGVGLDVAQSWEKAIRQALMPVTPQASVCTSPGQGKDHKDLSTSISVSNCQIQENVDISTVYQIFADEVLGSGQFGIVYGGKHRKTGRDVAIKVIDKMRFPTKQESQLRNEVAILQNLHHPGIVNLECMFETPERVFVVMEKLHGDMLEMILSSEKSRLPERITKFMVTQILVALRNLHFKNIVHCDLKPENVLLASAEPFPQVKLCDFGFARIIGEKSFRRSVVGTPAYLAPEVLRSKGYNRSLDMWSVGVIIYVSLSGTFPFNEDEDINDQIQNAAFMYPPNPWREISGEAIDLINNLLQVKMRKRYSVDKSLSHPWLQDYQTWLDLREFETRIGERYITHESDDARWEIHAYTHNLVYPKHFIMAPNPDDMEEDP

[13] = target: T4, Serine/threonine-protein kinase D3 (Homo sapiens); details: at 1 µM
[14] = target: T5, cGMP-dependent protein kinase 1 (Homo sapiens) (UniProt Q13976); details: at 0.1 µM
T5 sequence (whole entry): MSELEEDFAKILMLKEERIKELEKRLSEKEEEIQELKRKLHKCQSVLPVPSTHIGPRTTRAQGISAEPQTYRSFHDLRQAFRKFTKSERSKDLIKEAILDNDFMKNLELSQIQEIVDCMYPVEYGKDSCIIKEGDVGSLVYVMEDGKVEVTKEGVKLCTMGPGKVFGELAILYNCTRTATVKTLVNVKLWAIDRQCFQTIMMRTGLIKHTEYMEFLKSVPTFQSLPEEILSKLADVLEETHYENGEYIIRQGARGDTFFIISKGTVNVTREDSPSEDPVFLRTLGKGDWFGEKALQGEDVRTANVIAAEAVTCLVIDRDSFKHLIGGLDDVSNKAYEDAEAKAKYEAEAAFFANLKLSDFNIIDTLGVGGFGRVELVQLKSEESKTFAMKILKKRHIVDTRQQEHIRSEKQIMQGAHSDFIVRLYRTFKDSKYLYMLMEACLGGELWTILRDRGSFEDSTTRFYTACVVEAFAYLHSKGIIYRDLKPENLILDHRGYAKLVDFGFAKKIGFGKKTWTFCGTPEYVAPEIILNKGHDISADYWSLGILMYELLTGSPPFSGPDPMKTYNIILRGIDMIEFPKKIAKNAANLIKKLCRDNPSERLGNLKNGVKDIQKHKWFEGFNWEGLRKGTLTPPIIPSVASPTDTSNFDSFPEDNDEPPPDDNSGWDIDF

[15] = target: T5, cGMP-dependent protein kinase 1 (Homo sapiens); details: at 1 µM
[16] = target: T6, cGMP-dependent protein kinase 2 (Homo sapiens) (UniProt Q13237); details: at 0.1 µM
T6 sequence (whole entry): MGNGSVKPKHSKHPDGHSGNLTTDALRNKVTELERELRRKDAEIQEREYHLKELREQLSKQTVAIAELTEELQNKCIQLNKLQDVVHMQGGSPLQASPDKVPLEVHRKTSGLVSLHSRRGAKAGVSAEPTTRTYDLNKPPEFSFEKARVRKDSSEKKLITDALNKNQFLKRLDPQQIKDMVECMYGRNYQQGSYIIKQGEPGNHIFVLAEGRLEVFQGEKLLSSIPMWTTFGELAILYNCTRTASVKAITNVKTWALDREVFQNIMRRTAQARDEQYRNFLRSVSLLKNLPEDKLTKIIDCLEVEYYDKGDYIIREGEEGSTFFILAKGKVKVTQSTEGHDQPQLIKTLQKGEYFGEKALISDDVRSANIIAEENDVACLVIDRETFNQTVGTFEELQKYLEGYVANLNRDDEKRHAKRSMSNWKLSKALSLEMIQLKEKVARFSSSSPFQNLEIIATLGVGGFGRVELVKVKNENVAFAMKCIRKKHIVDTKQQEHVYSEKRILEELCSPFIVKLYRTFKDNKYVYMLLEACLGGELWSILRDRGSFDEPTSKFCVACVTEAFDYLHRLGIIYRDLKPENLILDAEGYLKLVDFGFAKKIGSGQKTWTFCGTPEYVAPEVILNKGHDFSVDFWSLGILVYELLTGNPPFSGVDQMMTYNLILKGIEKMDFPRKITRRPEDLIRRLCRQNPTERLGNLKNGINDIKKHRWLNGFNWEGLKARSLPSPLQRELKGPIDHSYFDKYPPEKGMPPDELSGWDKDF

[17] = target: T6, cGMP-dependent protein kinase 2 (Homo sapiens); details: at 1 µM
[18] = target: T7, cAMP-dependent protein kinase catalytic subunit PRKX (Homo sapiens) (UniProt P51817); details: at 0.1 µM
T7 sequence (whole entry): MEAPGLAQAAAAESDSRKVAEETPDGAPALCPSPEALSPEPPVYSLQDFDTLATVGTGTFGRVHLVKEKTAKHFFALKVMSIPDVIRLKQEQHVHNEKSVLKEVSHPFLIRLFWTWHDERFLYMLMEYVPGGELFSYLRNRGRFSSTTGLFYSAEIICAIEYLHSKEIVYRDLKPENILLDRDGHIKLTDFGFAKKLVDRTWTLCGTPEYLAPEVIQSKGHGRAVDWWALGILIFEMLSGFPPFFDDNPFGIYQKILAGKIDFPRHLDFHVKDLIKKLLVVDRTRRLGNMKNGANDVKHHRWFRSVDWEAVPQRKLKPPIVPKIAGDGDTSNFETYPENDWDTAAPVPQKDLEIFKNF

[19] = target: T7, cAMP-dependent protein kinase catalytic subunit PRKX (Homo sapiens); details: at 1 µM
[20] = target: Rho-associated protein kinase 1 (Homo sapiens) (UniProt Q13464); details: at 0.1 µM;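 note: values are mean percent inhibition of ROCK1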
Chain of Rho-associated protein kinase 1 (Homo sapiens) (Q13464 2-1354 limits assumed): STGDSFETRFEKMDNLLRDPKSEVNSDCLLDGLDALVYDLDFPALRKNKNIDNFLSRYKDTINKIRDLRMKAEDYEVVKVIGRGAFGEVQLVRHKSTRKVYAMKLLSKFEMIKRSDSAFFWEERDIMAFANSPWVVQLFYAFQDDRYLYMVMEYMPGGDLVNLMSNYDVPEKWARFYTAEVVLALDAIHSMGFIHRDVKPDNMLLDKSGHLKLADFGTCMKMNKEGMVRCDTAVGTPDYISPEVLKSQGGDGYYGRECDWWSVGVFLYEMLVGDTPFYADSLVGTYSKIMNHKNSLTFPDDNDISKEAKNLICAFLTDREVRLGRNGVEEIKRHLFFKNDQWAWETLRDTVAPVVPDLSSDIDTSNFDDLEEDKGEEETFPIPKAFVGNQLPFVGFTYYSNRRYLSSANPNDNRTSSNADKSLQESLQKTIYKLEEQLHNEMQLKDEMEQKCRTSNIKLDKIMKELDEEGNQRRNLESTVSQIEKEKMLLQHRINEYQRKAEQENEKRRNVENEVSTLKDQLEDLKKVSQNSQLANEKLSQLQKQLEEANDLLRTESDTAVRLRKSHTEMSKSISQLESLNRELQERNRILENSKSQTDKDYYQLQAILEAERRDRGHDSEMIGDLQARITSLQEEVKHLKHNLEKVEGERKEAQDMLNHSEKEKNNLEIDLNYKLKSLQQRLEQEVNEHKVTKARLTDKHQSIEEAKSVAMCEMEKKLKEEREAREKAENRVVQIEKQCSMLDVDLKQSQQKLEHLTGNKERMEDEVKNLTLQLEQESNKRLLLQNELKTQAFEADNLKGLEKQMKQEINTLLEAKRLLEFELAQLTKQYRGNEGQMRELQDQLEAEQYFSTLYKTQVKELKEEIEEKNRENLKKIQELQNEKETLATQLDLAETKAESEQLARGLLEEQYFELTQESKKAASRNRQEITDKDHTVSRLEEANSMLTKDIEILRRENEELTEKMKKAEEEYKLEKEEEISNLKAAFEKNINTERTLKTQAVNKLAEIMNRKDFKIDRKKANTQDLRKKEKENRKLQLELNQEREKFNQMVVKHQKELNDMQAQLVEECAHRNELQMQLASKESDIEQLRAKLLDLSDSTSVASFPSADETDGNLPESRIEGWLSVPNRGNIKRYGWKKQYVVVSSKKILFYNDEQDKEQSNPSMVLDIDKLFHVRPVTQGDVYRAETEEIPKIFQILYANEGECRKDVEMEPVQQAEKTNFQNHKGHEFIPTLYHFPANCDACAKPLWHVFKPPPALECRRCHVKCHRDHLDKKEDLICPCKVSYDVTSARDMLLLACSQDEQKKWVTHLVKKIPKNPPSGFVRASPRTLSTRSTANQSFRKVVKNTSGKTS

Row | Structure (SMILES) | inhibition [1] | inhibition [2] | inhibition [3] | inhibition [4] | inhibition [5] | inhibition [6] | inhibition [7] | inhibition [8] | inhibition [9] | inhibition [10] | inhibition [11] | inhibition [12] | inhibition [13] | inhibition [14] | inhibition [15] | inhibition [16] | inhibition [17] | inhibition [18] | inhibition [19] | inhibition [20]
1 | CCn1c(-c2nonc2N)nc2c(C#CC(C)(C)O)nc(OC[C@@H](N)c3ccccc3)cc21 | 45.3% | 1.26% | 0.8% | 11.9% | 52.5% | 3.74% | 23.1% | -0.47% | 9.57% | -0.26% | 8.54% | -0.8% | 8.35% | 17.7% | 63.5% | 35.9% | 73.3% | 78.2% | 79.3% | 5.46%
2 | Cc1nnc(-c2ccc(C)c(-c3ccc(C(=O)Nc4cccc(C#N)c4)cc3)c2)o1 | 5.13% | -0.73% | -1.05% | 1% | 1.47% | 1.09% | 1.38% | 4.29% | 4.48% | 2.17% | 3.13% | 2.37% | 3.16% | 0.21% | 2.16% | 1.21% | 3.35% | 0.63% | 1.68% | -0.21%
